In PubChem BioAssay AID1159580 (chemical genetic matrix, 2015):
Screen size: about 5,500 compounds; about 2,000 (36%) were called active. Another 18% or so got no clear call; they are omitted. No stated cut-off is given here; in the data, active means normalized growth mostly below about 0.91 (no sharp cut-off); inconclusive means no clear call, values can overlap the other calls; inactive means mostly above about 0.92. The list shows a part of the results.

Assay: chemical genetic growth profiling, strain panel (AID 1159580);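 further: tested at 20 µM; growth read once vehicle control cultures reached saturation at 30 °C; 1 = growth at the plate median or of vehicle wells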
Details: S. cerevisiae deletion strains, growth OD

Measured: normalized growth

CC(=O)O[C@]1(C(C)=O)CCC2C3C=C(Cl)C4=CC(=O)CC[C@]4(C)C3CC[C@@]21C (some centres undefined)
inactive: locus YAL021C, strain ccr4, stronger effect = lower value 1.02 | locus YAL026C, strain drs2, stronger effect = lower value 1.04 | locus YAL030W, strain snc1, stronger effect = lower value 0.978 | locus YBL061C, strain skt5, stronger effect = lower value 0.997 | locus YBR009C, strain hhf1, stronger effect = lower value 0.999 | locus YBR023C, strain chs3, stronger effect = lower value 1.01 | locus YBR171W, strain sec66, stronger effect = lower value 1.01 | locus YBR231C, strain swc5, stronger effect = lower value 1 | locus YBR279W, strain paf1, stronger effect = lower value 1 | locus YCL011C, strain gbp2, stronger effect = lower value 1 | locus YCL016C, strain dcc1, stronger effect = lower value 0.988 | locus YCL069W, strain vba3, stronger effect = lower value 1.01 | locus YCR088W, strain abp1, stronger effect = lower value 1.01 | locus YDL005C, strain med2, stronger effect = lower value 0.991 | locus YDL040C, strain nat1, stronger effect = lower value 1 | locus YDR001C, strain nth1, stronger effect = lower value 1.01 | locus YDR069C, strain doa4, stronger effect = lower value 0.967 | locus YDR137W, strain rgp1, stronger effect = lower value 0.894 | locus YDR159W, strain sac3, stronger effect = lower value 0.925 | locus YDR195W, strain ref2 1.02 | locus YDR297W, strain sur2, stronger effect = lower value 0.957 | locus YDR334W, strain swr1, stronger effect = lower value 1.01 | locus YDR335W, strain msn5, stronger effect = lower value 0.974 | locus YDR392W, strain spt3, stronger effect = lower value 0.832 | locus YEL003W, strain gim4, stronger effect = lower value 1.01 | locus YEL037C, strain rad23, stronger effect = lower value 1.02 | locus YEL061C, strain CIN8 (second series), stronger effect = lower value 1.01 | locus YER015W, strain faa2, stronger effect = lower value 1.01 | locus YER016W, strain bim1, stronger effect = lower value 0.984 | locus YER111C, strain swi4, stronger effect = lower value 1.01 | locus YER155C, strain BEM2 (second series), stronger effect = lower value 0.99 | locus YFR010W, strain ubp6, stronger effect = lower value 1.03 | locus YGL167C, strain pmr1, stronger effect = lower value 0.993 | locus YGL173C, strain kem1, stronger effect = lower value 1.03 | locus YGL227W, strain vid30, stronger effect = lower value 0.998 | locus YGL240W, strain doc1, stronger effect = lower value 0.952 | locus YGL253W, strain hxk2, stronger effect = lower value 0.991 | locus YHR013C, strain ard1, stronger effect = lower value 1.06 | locus YHR027C, strain rpn1, stronger effect = lower value 0.985 | locus YHR030C, strain SLT2, stronger effect = lower value 1.03 | locus YHR079C, strain IRE1, stronger effect = lower value 1.04 | locus YHR142W, strain chs7, stronger effect = lower value 1 | locus YJL092W, strain hpr5, stronger effect = lower value 1.01 | locus YJL095W, strain BCK1 (second series), stronger effect = lower value 0.983 | locus YJL095W, strain BCK1, stronger effect = lower value 0.991 | locus YJL115W, strain asf1, stronger effect = lower value 1.03 | locus YJL129C, strain trk1, stronger effect = lower value 1.01 | locus YJL154C, strain vps35, stronger effect = lower value 1.01 | locus YJL164C, strain tpk1, stronger effect = lower value 1.01 | locus YJL166W, strain qcr8, stronger effect = lower value 0.98 | locus YJL187C, strain SWE1, stronger effect = lower value 0.952 | locus YJR066W, strain TOR1, stronger effect = lower value 0.98 | locus YKL160W, strain elf1, stronger effect = lower value 0.977 | locus YKR026C, strain gcn3, stronger effect = lower value 1.01 | locus YKR091W, strain srl3, stronger effect = lower value 1.01 | locus YLL001W, strain dnm1, stronger effect = lower value 1.02 | locus YLL026W, stronger effect = lower value 1 | locus YLL041C, strain sdh2, stronger effect = lower value 0.993 | locus YLR027C, strain aat2, stronger effect = lower value 0.97 | locus YLR113W, strain HOG1, stronger effect = lower value 0.923 | locus YLR221C, strain rsa3, stronger effect = lower value 0.986 | locus YLR258W, strain gsy2, stronger effect = lower value 0.958 | locus YLR262C, strain YPT6 (second series), stronger effect = lower value 0.947 | locus YLR320W, strain mms22, stronger effect = lower value 0.991 | locus YLR342W, strain FKS1, stronger effect = lower value 0.974 | locus YLR357W, strain rsc2, stronger effect = lower value 1.04 | locus YLR370C, strain arc18, stronger effect = lower value 0.973 | locus YLR384C, strain iki3, stronger effect = lower value 0.981 | locus YML120C, strain ndi1, stronger effect = lower value 0.967 | locus YMR058W, strain fet3, stronger effect = lower value 1.02 | locus YMR125W, strain sto1, stronger effect = lower value 1 | locus YMR129W, stronger effect = lower value 0.967 | locus YMR205C, strain PFK2, stronger effect = lower value 0.943 | locus YMR231W, strain pep5, stronger effect = lower value 1.02 | locus YNL071W, strain lat1, stronger effect = lower value 1.01 | locus YNL183C, strain NPR1, stronger effect = lower value 0.958 | locus YNL209W, strain ssb2, stronger effect = lower value 0.99 | locus YNL248C, strain rpa49, stronger effect = lower value 1.03 | locus YNL322C, strain KRE1 (second series), stronger effect = lower value 1.01 | locus YNR049C, strain mso1, stronger effect = lower value 0.97 | locus YOR001W, strain rrp6, stronger effect = lower value 0.99 | locus YOR070C, strain gyp1, stronger effect = lower value 0.978 | locus YOR080W, strain dia2, stronger effect = lower value 0.996 | locus YOR083W, strain WHI5, stronger effect = lower value 0.997 | locus YOR106W, strain vam3, stronger effect = lower value 1.03 | locus YOR231W, strain MKK1, stronger effect = lower value 0.994 | locus YOR265W, strain rbl2, stronger effect = lower value 0.979 | locus YOR270C, strain vph1, stronger effect = lower value 1.01 | locus YOR290C, strain snf2, stronger effect = lower value 1.01 | locus YPL051W, strain arl3, stronger effect = lower value 1 | locus YPL078C, strain atp4, stronger effect = lower value 0.996 | locus YPL106C, strain sse1, stronger effect = lower value 1.01 | locus YPL240C, strain hsp82, stronger effect = lower value 1 | locus YPL256C, strain CLN2, stronger effect = lower value 1.04
